{
  "source": "PubChem BioAssay AID2685",
  "about": "(National Center for Advancing Translational Sciences (NCATS), 2010)",
  "note": "Screen size: about 320,000 compounds; about 2,100 (0.66%) were called active. Not shown: some 53% with an inconclusive outcome. Calls follow the shape of the dose curve; as a rule, active = well fitted inhibition curve with a large enough effect in the signal ratio, with a control signal flat (not every such curve was filed as active); inconclusive = small, poorly fitted or top-dose-only effect, or effect the other way, or a change in a side signal; inactive = flat fitted curve, though single readings scatter; the % refers to the signal ratio. The list comes from a sample in which actives are over-represented; it also holds similar structures and randomly drawn compounds.",
  "data": [
    {"experiment": "qHTS Assay for Lipid Storage Modulators in Drosophila S3 Cells; also: potency is read from the fitted curve at half-maximal effect;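 as to cell number change: cells counted by Cell Tracker Red CMTPX staining in the red channel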; as to lipid storage change, negative = inhibition: % is scaled to controls: 0 for no effect and ±100 for the full control effect", "details": "BODIPY lipid droplet fluorescence, 18-24 h, cells fed with added oleic acid; cell number change: measured here: cell count max response; series mostly up to 46.1 µM; lipid storage change, negative = inhibition: at the top concentration", "how_it_was_run": "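Drosophila S3 cells loaded with oleic acid (400 uM, as added) and compounds at several concentrations; lipid droplets imaged by 488-nm laser-scanning cytometry, 500–530 nm intensity and object ratio to cell channel. Percent activity normalized to 20 uM Triacsin C.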", "units": {"cell number change": "%"}, "values": [
      {"compound": "Cn1nnnc1SCC(=O)Nc1ccc(Cl)c(S(=O)(=O)N2CCOCC2)c1", "lipid storage change, negative = inhibition": "-1.86% (inactive)", "cell number change": 21.3},
      {"compound": "O=C(c1c(F)cccc1F)N1CCCC1", "lipid storage change, negative = inhibition": "0.776% (inactive)", "cell number change": 7.6},
      {"compound": "COc1ccc(C(=O)N/C(=C\\c2cn(C)c3ccccc23)C(=O)N2CCN(C)CC2)cc1", "outcome": "inactive", "cell number change": 12.5},
      {"compound": "COc1cccc(-c2nc(-c3ccccn3)no2)c1", "lipid storage change, negative = inhibition": "4.98% (inactive)", "cell number change": -6.27},
      {"compound": "O=C(NCN1CCc2ccccc2C1)c1ccccc1", "lipid storage change, negative = inhibition": "3.53% (inactive)", "cell number change": 0.788},
      {"compound": "O=C(C[n+]1ccccc1)N/N=C/c1cccc(Cl)c1Cl", "lipid storage change, negative = inhibition": "-4.8% (inactive)", "cell number change": 4.15},
      {"compound": "CCN(CC)c1ccc(/C=N/NC(=S)NC)c(O)c1", "lipid storage change, negative = inhibition": "-4.58% (inactive)", "cell number change": 2.22},
      {"compound": "COc1cc(/C=C2\\C(=N)N3N=CSC3=NC2=O)ccc1OS(=O)(=O)c1ccccc1[N+](=O)[O-]", "lipid storage change, negative = inhibition": "-23.3% (inactive)", "cell number change": -11.4},
      {"compound": "CC(C)Oc1ccccc1C(=O)NC(CO)C(=O)O", "note": "(stereo not drawn)", "lipid storage change, negative = inhibition": "7.17% (inactive)", "cell number change": -13.9},
      {"compound": "COc1nn(CC(=O)N2N=C(C)CC2(O)C(F)F)cc1[N+](=O)[O-]", "note": "(stereo not drawn)", "lipid storage change, negative = inhibition": "-2.88% (inactive)", "cell number change": 5.87},
      {"compound": "O=C1C=C(NCCN2CCOCC2)C(=O)c2cnccc21", "Potency": "11.6 µM (active)", "cell number change": -9.98},
      {"compound": "COc1ccc(N2CCN(CC(=O)Nc3cc(C)on3)CC2)cc1", "lipid storage change, negative = inhibition": "7.12% (inactive)", "cell number change": 7.54},
      {"compound": "CC(C)(C)[C@H]1CCC(=O)N([C@H](CC#N)Cc2ccccc2)CC1", "Potency": "0.326 µM (active)", "cell number change": -9.71},
      {"compound": "CN(C(=O)CCn1c(=S)oc2ccccc21)c1ccc(F)cc1", "lipid storage change, negative = inhibition": "7.47% (inactive)", "cell number change": 7.52},
      {"compound": "OC(COc1ccccc1)CN1CCOCC1", "note": "(stereo not drawn)", "outcome": "inactive", "cell number change": 9.9},
      {"compound": "CCO[C@H]1OC(C(=O)N2CCN(Cc3ccccc3)CC2)=C[C@@H](C2CCCCC2)[C@@H]1CCCO", "Potency": "20.6 µM (active)", "cell number change": -29.1},
      {"compound": "COc1ccc(CNC(=O)C(C)n2nc(C)c3c(C)n(-c4ccccc4)nc3c2=O)c(OC)c1", "note": "(stereo not drawn)", "lipid storage change, negative = inhibition": "6.4% (inactive)", "cell number change": 1.47},
      {"compound": "COCc1cc(C)nc(SCC(=O)Nc2ccccc2N2CCOCC2)c1C#N", "Potency": "13 µM (active)", "cell number change": -22.4},
      {"compound": "O=C(NCn1cnccc1=O)c1ccccc1", "Potency": "20.6 µM (active)", "cell number change": 1.39},
      {"compound": "NC(=O)Nc1ccc(C(=O)OCC(=O)N2CCCC2=O)cc1", "outcome": "inactive", "cell number change": -27.9},
      {"compound": "COc1ccc(C)cc1NC(=O)c1ccccc1NS(=O)(=O)c1cccc2cccnc12", "lipid storage change, negative = inhibition": "1.11% (inactive)", "cell number change": -4.79},
      {"compound": "Cc1c(C)n(Cc2ccccc2)c2ncnc(NCCCO)c12", "lipid storage change, negative = inhibition": "-4.82% (inactive)", "cell number change": 13.8},
      {"compound": "COc1ccc(Cl)cc1NC(=O)Nc1ccccc1C(N)=O", "lipid storage change, negative = inhibition": "0.552% (inactive)", "cell number change": 14.7},
      {"compound": "CC(=O)c1cccc(NCC(=O)Nc2cccc(S(=O)(=O)N3CCCCC3)c2)c1", "outcome": "inactive", "cell number change": 13.3},
      {"compound": "CCCN(CCC)S(=O)(=O)c1nc2nc(C)cc(C)n2n1", "lipid storage change, negative = inhibition": "-0.0183% (inactive)", "cell number change": 8.75},
      {"compound": "Cn1nnnc1SCC(=O)Nc1ccccc1Br", "lipid storage change, negative = inhibition": "-11.7% (inactive)", "cell number change": -3.35},
      {"compound": "O=C(Nc1ccc(OC(F)F)cc1)c1ccccn1", "lipid storage change, negative = inhibition": "7.36% (inactive)", "cell number change": 7.91},
      {"compound": "Cc1nnc(SCC(=O)NNC(=O)c2ccccc2)n1-c1ccccc1", "lipid storage change, negative = inhibition": "-11.8% (inactive)"},
      {"compound": "Cc1ccc(NC(=O)c2ccc(Cl)c(NC(=O)c3cccs3)c2)cc1", "Potency": "25.9 µM (active)", "cell number change": 17.6},
      {"compound": "CCCCNC(=S)NNC(=O)c1cccnc1", "lipid storage change, negative = inhibition": "5.02% (inactive)", "cell number change": 0.804},
      {"compound": "CC(C)CC(NC(N)=O)C(=O)NCc1ccc(Cl)cc1", "note": "(stereo not drawn)", "lipid storage change, negative = inhibition": "-1.44% (inactive)", "cell number change": 6.23},
      {"compound": "CS(=O)(=O)N(CC(=O)NCC1CCCO1)c1ccc(F)c(Cl)c1", "note": "(stereo not drawn)", "Potency": "14.6 µM (active)", "cell number change": -13},
      {"compound": "Fc1cccc(Nc2ncnc3[nH]ncc23)c1", "outcome": "inactive"},
      {"compound": "COc1ccccc1NC(=O)C1CCCN(S(=O)(=O)c2ccccc2)C1", "note": "(stereo not drawn)", "Potency": "5.8 µM (active)", "cell number change": -11},
      {"compound": "Cc1cc(-c2ccc(C)c(S(=O)(=O)NCCC(C)N3CCCCCC3)c2)on1", "note": "(stereo not drawn)", "lipid storage change, negative = inhibition": "-5.57% (inactive)", "cell number change": 3.3},
      {"compound": "COc1cccc2sc(NNC(=O)COc3ccccc3)nc12", "cell number change": 5.71, "lipid storage change, negative = inhibition": "-1.29% [at 9.22 µM] (inactive)"},
      {"compound": "O=C(Nc1ccc(Cl)c(S(=O)(=O)N2CCOCC2)c1)c1ccc2c(c1)OCCO2", "lipid storage change, negative = inhibition": "-7.25% (inactive)", "cell number change": 19.2},
      {"compound": "CC(=O)c1cccc(NC(=O)NC2CCCCCCC2)c1", "lipid storage change, negative = inhibition": "10.8% (inactive)"},
      {"compound": "CCOC(=O)c1c(-c2ccc(F)cc2)csc1NC(=O)C1CCCO1", "note": "(stereo not drawn)", "lipid storage change, negative = inhibition": "-6.46% (inactive)", "cell number change": 2.19},
      {"compound": "S=C(NCc1ccccc1)NCc1cccc(Cl)c1", "lipid storage change, negative = inhibition": "-9.43% (inactive)", "cell number change": 7.23},
      {"compound": "CCN(Cc1ccccc1)c1ccc(/C=N/NC(=S)NC(C)C)cc1", "lipid storage change, negative = inhibition": "-15.2% (inactive)", "cell number change": -13},
      {"compound": "CC(=O)Nc1ccc(S(=O)(=O)N(C)CC(=O)OCC(=O)N2CCc3ccccc32)cc1", "Potency": "20.6 µM (active)", "cell number change": -7.07},
      {"compound": "CC1CN(S(=O)(=O)c2cccc(C(=O)Nc3ccccc3N3CCCCC3)c2)CC(C)O1", "note": "(stereo not drawn)", "Potency": "23.1 µM (active)", "cell number change": -19.1},
      {"compound": "COc1ccc(/C=C2\\SC(=Nc3ccccc3)NC2=O)cc1", "lipid storage change, negative = inhibition": "-17.6% (inactive)", "cell number change": -6.61},
      {"compound": "CCCN(c1ccccc1C(=O)O)S(=O)(=O)c1ccc2c(c1)n(C)c(=O)n2C", "lipid storage change, negative = inhibition": "7.64% (inactive)", "cell number change": 4.38},
      {"compound": "CC(Oc1ccc2c(-c3ccccc3)cc(=O)oc2c1)C(=O)NCC1CCC(C(=O)O)CC1", "note": "(stereo not drawn)", "lipid storage change, negative = inhibition": "-7.92% (inactive)"}
    ]}
  ]
}
